Screening results from PubChem BioAssay.
Autofluor counter: flagged as autofluorescent in microsphere protease counterscreen; compound autofluorescence counterscreen, microsphere flow cytometry; active compounds read high; fluorescence intensity (no concentration beside the values); actives 3.1% (n = 360,000); AID 624483; in the data active = fluorescence intensity above about 16000; inconclusive = no clear call, values can overlap the other calls
SSB-PriA inh: inhibitors of Klebsiella pneumoniae PriA binding to SSB C-terminal tail, primary screen, biochemical, AlphaScreen. PriA–SSB C-terminal tail interaction (Klebsiella pneumoniae). AlphaScreen SSBct-PriA binding, biotinylated peptide. inhibition, % at 33 µM. actives 0.6% (n = 430,000). AID 1272365, 2023; in the data active = inhibition mostly above about 37%, no sharp cut-off; inactive = mostly below about 20%
BoNT A protease: BoNT/A light chain protease inhibitors, primary screen, biochemical, flow cytometry, MLPCN library | actives 0.17% (n = 360,000) | inhibition, % at 10 µM | AID 588499, 2011 | Botulinum neurotoxin type A light chain protease (Clostridium botulinum A str. ATCC 3502) | multiplex microsphere protease substrate cleavage
MazEF act: activators of E. coli MazEF toxin-antitoxin RNase, primary screen, biochemical, fluorescence, uHTS | AID 504720, 2011 | actives 0.32% (n = 350,000) | FAM/BHQ RNA-DNA oligo cleavage fluorescence, 5 h | activation, % at 20 µM; in the data active = activation above about 50%
Anthrax LF prot: Bacillus anthracis LF protease inhibitors, primary screen, biochemical, multiplex microsphere, MLPCN library | Lethal factor (Bacillus anthracis), P15917 | multiplex microsphere protease cleavage assay | inhibition, % at 10 µM | actives 0.12% (n = 360,000) | AID 588501, 2011
Target sequence (P15917 whole entry, looked up): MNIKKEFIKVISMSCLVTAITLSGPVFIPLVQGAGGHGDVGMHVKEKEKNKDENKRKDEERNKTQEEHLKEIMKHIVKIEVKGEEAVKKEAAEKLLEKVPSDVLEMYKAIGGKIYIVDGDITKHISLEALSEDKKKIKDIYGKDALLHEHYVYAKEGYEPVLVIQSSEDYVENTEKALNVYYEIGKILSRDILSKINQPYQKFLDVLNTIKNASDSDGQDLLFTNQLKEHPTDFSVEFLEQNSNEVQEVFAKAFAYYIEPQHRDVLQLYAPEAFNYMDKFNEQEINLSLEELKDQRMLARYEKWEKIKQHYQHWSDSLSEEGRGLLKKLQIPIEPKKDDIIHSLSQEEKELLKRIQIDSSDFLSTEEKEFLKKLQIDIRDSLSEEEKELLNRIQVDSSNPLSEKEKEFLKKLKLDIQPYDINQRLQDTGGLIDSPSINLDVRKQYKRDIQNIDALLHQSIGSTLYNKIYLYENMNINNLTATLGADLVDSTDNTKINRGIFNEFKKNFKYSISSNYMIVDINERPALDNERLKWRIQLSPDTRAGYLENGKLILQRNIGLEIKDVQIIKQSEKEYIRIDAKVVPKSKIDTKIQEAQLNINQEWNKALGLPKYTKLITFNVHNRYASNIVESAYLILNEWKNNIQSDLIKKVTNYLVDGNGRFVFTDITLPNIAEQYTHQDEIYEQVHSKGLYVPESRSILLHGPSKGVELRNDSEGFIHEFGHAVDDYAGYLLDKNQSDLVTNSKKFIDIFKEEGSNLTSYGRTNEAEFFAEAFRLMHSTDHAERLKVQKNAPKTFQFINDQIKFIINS
BoNT-F LC inh: BoNT/F light chain protease inhibitors, primary screen, biochemical, flow cytometry, MLPCN library; Botulinum neurotoxin type F light chain protease (Clostridium botulinum); Multiplex microsphere protease cleavage assay; inhibition, % at 10 µM; actives 0.22% (n = 360,000); AID 588497, 2011; in the data active = inhibition above about 35%, passing the limit was not always enough; inconclusive = no clear call, values can overlap the other calls
A number is an active result; n = inactive; u = inconclusive; x = no result shown. This is a sample that favours compounds with a hit; in the whole collection about 3.3% have one here. Rule as the data show it, unless noted: active = inhibition above about 30%; inconclusive = no clear call, values can overlap the other calls; inactive = below that.

SMILES | Autofluor counter | SSB-PriA inh | BoNT A protease | MazEF act | Anthrax LF prot | BoNT-F LC inh
Cc1nc(-n2nc(-c3ccco3)cc2NC(=O)c2ccc(Br)o2)[nH]c(=O)c1C | x | n | x | x | x | x
COC(=O)CN(c1ccc2c(c1)OCO2)S(C)(=O)=O | 24591 | n | n | n | n | n
O=C(CSc1n[nH]c(=O)c2cc(-c3ccco3)nn12)c1ccc2c(c1)OCO2 | x | n | x | x | x | x
O=c1cc(O)nc(-c2ccccn2)[nH]1 | x | n | x | x | x | x
COc1cccc2cc(C(=O)Nc3onc4c3CCCC4)oc12 | x | n | x | x | x | x
CS(=O)(=O)Nc1cccc(C2=NN(C(=O)c3ccco3)C(c3ccccc3F)C2)c1 (configuration not stated) | x | 58 | x | x | x | x
CCOc1cc(C2c3c(n[nH]c3C)C(=O)N2c2ccc(Br)cc2)ccc1O (configuration not stated) | n | n | n | n | n | 51
NNS(=O)(=O)c1ccc(N2CCCC2=O)c([N+](=O)[O-])c1 | n | n | n | 227 | n | n
COCCN(C(=O)CC(C)(C)C)c1nnc(-c2cccnc2)s1 | n | n | n | n | n | n
O=Cc1ccc(Sc2cccc3cccnc23)o1 | x | 104.0 | x | x | x | x
CC1=C(C(=O)OC(C)C)C(c2ccc(N(C)C)cc2)C2=C(CC(C)(C)CC2=O)N1 (configuration not stated) | n | n | n | n | n | n
CCc1ccccc1-n1c(-c2ccncc2)n[nH]c1=S | 22962 | n | n | n | n | n
Cc1ccccc1-c1nc(C#N)c(N2CCCCC2)o1 | n | 59 | n | n | n | n
O=S(=O)(NCCc1ccccc1)c1cccc(Cl)c1 | x | n | x | x | x | x
CCCCc1nnc(SCCSc2nnc(CCCC)n2N)n1N | 23554 | n | n | n | n | n
CC(C)CC(=O)OCc1cn(-c2ccccc2)nn1 | 21300 | n | n | n | n | n
C#CCn1c(=NC(=O)CSCC(=O)NC2CCCCC2)sc2ccccc21 | x | 43 | x | x | x | x
COc1ccc(OC)c(Nc2nc(CC(=O)Nc3ccc(C)cc3)cs2)c1 | x | 31 | x | x | x | x
Cc1ccc([N+](=O)[O-])cc1N/C=C1\CCCCC1=O | n | x | n | 98 | n | n
COC(=O)c1cccc(NC(=O)c2ccco2)c1 | n | n | n | n | n | n
O=C(NC1CC1)C1=C[C@H](c2ccc(C(F)(F)F)cc2)C[C@H](OCc2ccc(CO)cc2)O1 | n | n | n | 199 | n | n
Cc1oc2nc(SCC(=O)NCCCO)nc(N)c2c1C | 22217 | n | n | n | n | n
Cc1nc(-c2ccc(N)cc2)cs1 | x | n | x | x | x | x
Cc1ccccc1/C(N)=N/OC(=O)/C=C/c1ccccc1 | 22804 | x | n | n | n | n
CCOC(=O)c1c(-c2ccc(C)o2)csc1NC(=O)CN1CC(C)OC(C)C1 (configuration not stated) | x | n | x | x | x | x
SMILES | Autofluor counter | SSB-PriA inh | BoNT A protease | MazEF act | Anthrax LF prot | BoNT-F LC inh
CN1CCN(c2cc(OCCNS(=O)(=O)c3cccs3)ncn2)CC1 | x | n | x | x | x | x
COc1cccc(C(=O)NCC(=O)NN=Cc2cccnc2)c1 | x | n | x | x | x | x
O=C(Nc1cc(Cl)ccc1-n1cncn1)c1ccc(Br)o1 | n | n | n | n | n | n
CCc1ccc(C2=NN(S(C)(=O)=O)C(c3cccs3)C2)cc1 (configuration not stated) | 19673 | n | n | 283 | n | n
CC(C)CC(O)=Cc1nc2cc(Cl)ccc2oc1=O | x | n | x | x | x | x
O=c1oc2cc(S(=O)(=O)NCCCO)ccc2c2ccc(S(=O)(=O)NCCCO)cc12 | n | n | n | n | n | n
CC(C)CNS(=O)(=O)c1ccc(S(=O)(=O)N2CCCN(Cc3ccccc3)C2)cc1 | 21949 | n | n | n | n | n
CCCc1c(O)nc(SCCN(CC)CC)[nH]c1=O | n | n | n | n | n | n
Cc1ccnc(SCc2nc3ccccc3c(=O)[nH]2)n1 | x | n | x | x | x | x
COC1=C(Nc2ccc(C)cc2)C(=O)c2ccccc2C1=O | n | 90.1 | n | n | n | n
CC(=NNC(=O)Cc1csc(N2CCOCC2)n1)c1ccc(Cl)c(Cl)c1 | x | n | x | x | x | x
Cc1noc(-c2cccn3c(CNC(=O)c4ccsc4)nnc23)n1 | x | n | x | x | x | x
NC(=S)NNC(=O)c1ccccc1 | 24370 | n | n | n | n | n
CC1SC(c2ccc(Cl)cc2)NC1=O (configuration not stated) | n | n | n | n | n | n
O=S(=O)(c1ccc(OC(F)(F)F)cc1)N(Cc1ccsc1)Cc1ccccn1 | x | n | x | x | x | x
Cc1ccc2nc(NC(=O)CSCC(=O)Nc3cc(C)on3)sc2c1 | x | n | x | n | x | x
CC1CCCC(=NNc2ccc([N+](=O)[O-])cc2[N+](=O)[O-])C1 (configuration not stated) | x | 58 | x | x | x | x
CCOC(=O)CNc1nc(C(C)(C)C)nc2c1nnn2Cc1ccccc1Cl | 23473 | n | n | n | n | n
NC(=O)CSc1cccc2cccnc12 | x | 64 | x | x | x | x
CC(C)(C)Sc1ccc2nn(CC(=O)N3CCN(c4ccc(F)cc4)CC3)c(=O)n2n1 | x | n | x | x | x | x
O=C(O)/C=C/C(=O)NCc1cn(-c2ccccc2)nc1-c1cccc(Br)c1 | n | n | n | n | n | n
CC(Cc1ccccc1)/[N+]([O-])=C\c1ccc(C(F)(F)F)cc1 (configuration not stated) | n | 46 | n | n | n | n
CC(C)(C)C(=O)Nc1nc(CC(=O)NC2CCCCC2)cs1 | x | n | x | x | x | x
Cn1c(C2CC(=O)N(c3ccc(Br)cc3)C2)nc2ccccc21 (configuration not stated) | x | n | x | x | x | x
Cc1cc(C(=O)N(Cc2ccco2)c2nc3c(F)cccc3s2)n(C)n1 | x | n | x | x | x | x
SMILES | Autofluor counter | SSB-PriA inh | BoNT A protease | MazEF act | Anthrax LF prot | BoNT-F LC inh
Cc1ccc(/C=C2/CCc3c([nH]c4ccccc34)C2=O)cc1 | 23420 | n | n | n | n | n
O=C(CSc1cn(Cc2ccc(Br)cc2)c2ccccc12)N1CCN(c2ccccc2)CC1 | x | n | x | x | x | x
O=C(O)C1C2CCCCC2=C2CCCCC2C1C(=O)O (configuration not stated) | 18813 | n | u | n | n | n
CC1(C)CC(=O)c2cc(C(=O)O)c(=O)n(-c3ccccc3)c2C1 | n | n | n | n | n | n
Clc1ccc(OCCn2cnc(Cl)c2Cl)cc1 | n | 43 | n | n | n | n
c1ccc(Cc2nnc3sc(-c4ccccn4)nn23)cc1 | 21625 | n | u | n | n | n
COCCCn1c(SCC(=O)NC2CCCC2)nnc1-c1ccco1 | 20908 | n | n | n | n | n
